Here are results for five molecules from PubChem BioAssay.

The source made the active and inactive calls. Unless noted, no rule for the calls is given here.

The nature of assay [1]: compounds binding Alexa647 anti-His antibody – biochemical, small-molecule microarray, 635 nm fluorescence, artefact control for SMM control protein annotation, primary screen (AID 1128).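 Also: score merges feature fluorescence with signal-to-noise for each printed compound spot.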 The following applies: higher = more signal.
Assay [2] has as its system Human papillomavirus type 1a E7 protein (residues 1-88). The assay can be described thus: HPV1a E7 small-molecule binders, primary screen, biochemical, small-molecule microarray, residues 1-88, 635 nm (AID 1129). The following applies: small-molecule microarray binding, fluorescence 635 nm; higher = more signal.
In assay [3] the target is Focal adhesion kinase 1 (Homo sapiens) (UniProt Q05397). The experiment in a line: PTK2 protein binding on printed compound slides – biochemical, small-molecule microarray, 635/667 nm fluorescence, BSA, DTT, primary screen (AID 1130).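 Also: composite of spot emission at 667 nm and signal to noise over triplicate slides.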 The following applies: 635 nm fluorescence, higher = more signal.
Focal adhesion kinase 1 (Homo sapiens), sequence (Q05397 whole entry, looked up): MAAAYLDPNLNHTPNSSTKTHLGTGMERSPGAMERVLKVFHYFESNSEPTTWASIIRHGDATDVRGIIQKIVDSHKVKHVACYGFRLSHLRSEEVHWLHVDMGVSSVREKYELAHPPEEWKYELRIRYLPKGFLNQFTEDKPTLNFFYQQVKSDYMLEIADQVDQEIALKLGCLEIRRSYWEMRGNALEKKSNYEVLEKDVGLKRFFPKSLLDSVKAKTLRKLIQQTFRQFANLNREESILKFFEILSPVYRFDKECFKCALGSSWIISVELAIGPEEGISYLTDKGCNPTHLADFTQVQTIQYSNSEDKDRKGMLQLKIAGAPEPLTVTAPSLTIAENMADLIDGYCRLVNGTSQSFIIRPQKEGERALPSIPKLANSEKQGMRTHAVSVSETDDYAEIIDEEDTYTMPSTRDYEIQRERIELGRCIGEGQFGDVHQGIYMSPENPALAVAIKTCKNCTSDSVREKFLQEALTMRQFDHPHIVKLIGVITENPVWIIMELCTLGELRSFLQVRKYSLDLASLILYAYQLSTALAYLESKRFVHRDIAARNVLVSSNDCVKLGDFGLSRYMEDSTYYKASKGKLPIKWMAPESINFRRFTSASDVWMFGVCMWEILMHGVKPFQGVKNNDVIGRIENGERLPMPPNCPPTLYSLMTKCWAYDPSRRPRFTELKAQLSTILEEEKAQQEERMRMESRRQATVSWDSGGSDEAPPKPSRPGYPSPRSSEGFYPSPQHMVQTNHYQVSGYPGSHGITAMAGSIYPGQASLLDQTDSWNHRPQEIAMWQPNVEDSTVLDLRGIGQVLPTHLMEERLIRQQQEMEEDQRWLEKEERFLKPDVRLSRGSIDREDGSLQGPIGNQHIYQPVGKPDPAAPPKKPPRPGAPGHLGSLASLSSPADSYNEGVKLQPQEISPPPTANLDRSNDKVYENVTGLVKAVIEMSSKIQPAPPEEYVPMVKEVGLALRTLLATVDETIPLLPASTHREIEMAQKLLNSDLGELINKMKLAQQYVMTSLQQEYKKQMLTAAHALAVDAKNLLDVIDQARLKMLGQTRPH
The subject of assay [4] is Fibrinogen (Alexa647-labelled). The experiment in a line: Alexa647-fibrinogen binding to printed small molecules – biochemical, small-molecule microarray, 635/667 nm fluorescence, artefact control for SMM control-protein annotation, profiling panel (AID 1131).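 Also: z-score merges 667 nm fluorescence with per-spot signal-to-noise over triplicate slides.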 The following applies: fibrinogen-A647 binding fluorescence, higher = more signal.
The target in assay [5] is Follistatin (Homo sapiens) (UniProt P19883). The assay can be described thus: FST protein binding to printed compounds – biochemical, small-molecule microarray, 635/667 nm fluorescence, primary screen (AID 1132). The following applies: 635 nm fluorescence, higher = more signal.
Follistatin (Homo sapiens), sequence (P19883 whole entry, looked up): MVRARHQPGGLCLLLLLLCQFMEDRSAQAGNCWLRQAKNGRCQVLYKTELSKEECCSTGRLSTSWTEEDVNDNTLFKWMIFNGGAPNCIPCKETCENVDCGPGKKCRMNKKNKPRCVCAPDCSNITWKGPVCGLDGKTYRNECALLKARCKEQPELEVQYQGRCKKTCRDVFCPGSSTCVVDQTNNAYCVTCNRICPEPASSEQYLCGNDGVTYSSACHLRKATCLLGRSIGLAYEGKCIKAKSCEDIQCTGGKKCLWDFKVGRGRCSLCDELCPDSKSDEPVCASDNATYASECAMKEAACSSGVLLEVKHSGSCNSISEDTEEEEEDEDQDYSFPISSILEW
For assay [6], the target named is Fibroblast growth factor 2 (Homo sapiens) (UniProt P09038). The experiment in a line: basic fibroblast growth factor binding to printed compounds – biochemical, small-molecule microarray, 635/667 nm fluorescence, primary screen (AID 1133). The following applies: FGF2, fluorescence 635/667, higher = more signal.
Fibroblast growth factor 2 (Homo sapiens), sequence (P09038 whole entry, looked up): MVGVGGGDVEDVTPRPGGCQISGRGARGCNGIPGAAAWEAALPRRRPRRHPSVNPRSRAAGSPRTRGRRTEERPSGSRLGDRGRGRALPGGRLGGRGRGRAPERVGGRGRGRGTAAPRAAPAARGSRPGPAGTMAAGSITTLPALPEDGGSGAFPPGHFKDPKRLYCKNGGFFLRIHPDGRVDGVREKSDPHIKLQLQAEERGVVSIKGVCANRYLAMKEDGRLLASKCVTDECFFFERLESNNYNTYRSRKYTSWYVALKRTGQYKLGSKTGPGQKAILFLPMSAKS
The nature of assay [7]: JC-1 mitochondrial potential readout, lung cancer cells – cell-based, A549, JC-1 fluorescence, basal, 24 h, 100 nL, profiling panel (AID 1138).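 Also: A549 lung adenocarcinoma cells under basal conditions with no added stimulus; test concentration not given here.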 The following applies: higher = more signal.
The next assay has as its system Lefty1. The assay can be described thus: Lefty1 protein binding to printed compounds – biochemical, small-molecule microarray, 635/667 nm fluorescence, primary screen (AID 1139). The following applies: fluorescence 635/667, higher = more signal.
The subject of assay [8] is wheat germ agglutinin (Triticum aestivum), Alexa647-labelled. The assay can be described thus: Alexa647-WGA lectin binding to printed small molecules – biochemical, small-molecule microarray, 635/667 nm fluorescence, artefact control for SMM control-protein annotation, profiling panel (AID 1140).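 Also: score merges 667 nm feature emission with signal to noise over triplicate slides.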 The following applies: WGA-A647 binding, 635 nm fluorescence, higher = more signal.

The target of assay [9] is Luciferin 4-monooxygenase (Photinus pyralis) (UniProt P08659). The experiment in a line: inhibition of purified Photinus pyralis luciferase – biochemical, luminescence, purified enzyme, 2006 set, primary screen (AID 1141).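 Also: cell-free assay with purified firefly luciferase at 100 ng per well in PBS; test concentration not given here.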 The following applies: purified firefly luciferase, SteadyGlo luminescence, 30 min; higher = more signal, called active from +8 up or from −8 down.
Luciferin 4-monooxygenase (Photinus pyralis), sequence (P08659 whole entry, looked up): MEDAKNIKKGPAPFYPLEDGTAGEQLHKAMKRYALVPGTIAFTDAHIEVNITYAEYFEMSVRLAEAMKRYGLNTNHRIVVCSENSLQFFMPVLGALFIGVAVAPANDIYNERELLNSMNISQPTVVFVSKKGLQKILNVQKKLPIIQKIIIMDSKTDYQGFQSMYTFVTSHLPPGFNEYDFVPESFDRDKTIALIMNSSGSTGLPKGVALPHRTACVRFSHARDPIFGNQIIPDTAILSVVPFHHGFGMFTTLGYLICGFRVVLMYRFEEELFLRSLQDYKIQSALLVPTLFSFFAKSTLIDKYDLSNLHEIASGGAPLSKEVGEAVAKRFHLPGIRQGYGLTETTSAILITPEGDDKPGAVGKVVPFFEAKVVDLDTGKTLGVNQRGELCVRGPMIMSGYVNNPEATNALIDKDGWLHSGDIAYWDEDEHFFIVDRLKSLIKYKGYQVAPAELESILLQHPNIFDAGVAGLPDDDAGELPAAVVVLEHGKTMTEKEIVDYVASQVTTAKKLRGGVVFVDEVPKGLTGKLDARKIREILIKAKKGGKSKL
Assay [10] relates to Wnt5a (protein binding on small-molecule microarray). The experiment in a line: small molecules binding Wnt5a protein – biophysical, small-molecule microarray, 635/667 nm fluorescence, primary screen (AID 1142).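 Also: fluorescence read at 667 nm with signal to noise per printed feature.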 The following applies: 635 nm fluorescence, higher = more signal.
A short description of assay [11]: ATP-based viability of Huh7 replicon cells – cell-based, CellTiter-Glo luminescence, basal, 48 h, cytotoxicity control for HCV replication inhibitor project, primary screen (AID 1143).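 Also: Huh7 hepatoma cells carrying a hepatitis C replication reporter with no stimulus; test concentration not given here.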 The following applies: higher = more signal, called active from +8 up or from −8 down.
Assay [12] can be described thus: Pseudomonas biofilm growth suppression – PAO1 strain, BacTiter-Glo luminescence, LB-PBS, primary screen (AID 1144). The following applies: P. aeruginosa PAO1 biofilm, 12 h, higher = more signal.
Assay [13] can be described thus: basal CRE-LacZ reporter activity in PC12 – cell-based, unstimulated, primary screen (AID 1145). The following applies: no forskolin, luminescence, 4.5 h, higher = more signal, called active from +8 up or from −8 down.
Assay [14] in a line: forskolin-driven CRE-LacZ activity in PC12 – cell-based, CRE-LacZ reporter, forskolin-stimulated, primary screen (AID 1146).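 Also: PC12 cells with 6xCRE LacZ reporter stimulated by forskolin 10 µM; beta-galactosidase reporter signal reflecting CREB driven transcription.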 The following applies: luminescence, 4.5 h, higher = more signal, called active from +8 up or from −8 down.
Assay [15] addresses Streptavidin (Streptomyces avidinii) (UniProt P22629). The assay can be described thus: compounds binding control protein streptavidin – biophysical, small-molecule microarray, 635/667 nm fluorescence, artefact control for SMM compound annotation, primary screen (AID 1147).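 Also: signal reflects streptavidin binding to arrayed compounds as a control protein.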 The following applies: higher = more signal.
A short description of assay [16]: probe aInhba binding on compound microarray – biochemical, small-molecule microarray, 635/667 nm fluorescence, primary screen (AID 1148).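 Also: score merges 667nm spot fluorescence with signal-to-noise for antibody binding to printed compounds.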 The following applies: higher = more signal.
In assay [17] the target is Torsin-1A (Homo sapiens) (UniProt O14656). The experiment in a line: TOR1A wild-type binding on microarray – cell lysate, small-molecule microarray, lysate, 635/667 nm, primary screen (AID 1149). The following applies: COS7 hTOR1A-WT lysate, 635 nm fluorescence, higher = more signal.
Torsin-1A (Homo sapiens), sequence (O14656 whole entry, looked up): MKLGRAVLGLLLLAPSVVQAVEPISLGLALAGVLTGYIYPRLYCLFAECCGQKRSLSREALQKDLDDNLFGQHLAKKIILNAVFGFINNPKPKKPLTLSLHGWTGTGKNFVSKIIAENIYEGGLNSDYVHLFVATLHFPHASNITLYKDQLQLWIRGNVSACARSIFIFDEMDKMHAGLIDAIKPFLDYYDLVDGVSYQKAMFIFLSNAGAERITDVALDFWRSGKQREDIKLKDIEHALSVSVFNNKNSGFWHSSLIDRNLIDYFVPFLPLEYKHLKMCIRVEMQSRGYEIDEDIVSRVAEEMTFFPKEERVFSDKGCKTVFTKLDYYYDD
The target is the same in assay [18]. The assay can be described thus: torsin A mutant lysate binding on microarrays – cell lysate, small-molecule microarray, COS7 lysate, 635/667 nm fluorescence, primary screen (AID 1150).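 Also: score pools 667 nm emission and signal to noise measuring lysate protein binding.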 The following applies: COS7 hTOR1A mutant lysate, 635 nm fluorescence, higher = more signal.
In assay [19] the test system is Sonic hedgehog protein (Shh). The assay can be described thus: Sonic hedgehog microarray binding compounds – biochemical, small-molecule microarray, 635/667 nm fluorescence, primary screen (AID 1151).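 Also: Shh protein binding to compounds spotted on small-molecule microarray slides; score combines spot fluorescence intensity with signal-to-noise across triplicate slides.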 The following applies: 635 nm fluorescence, higher = more signal.

Streptavidin (Streptomyces avidinii), sequence (P22629 whole entry, looked up): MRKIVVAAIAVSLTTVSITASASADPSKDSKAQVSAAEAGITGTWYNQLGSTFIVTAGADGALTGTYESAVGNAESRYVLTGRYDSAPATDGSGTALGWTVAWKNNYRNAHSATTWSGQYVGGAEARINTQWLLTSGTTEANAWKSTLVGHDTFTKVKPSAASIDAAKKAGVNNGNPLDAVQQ

Turning to `COc1cc2c(cc1OC)CN(C(=O)[C@H]1[C@@H]3C(=O)O[C@@H](c4ccccc4)[C@@H](c4ccccc4)N3[C@@H](c3ccc(O)cc3)[C@]13C(=O)Nc1ccc(C#CC4(O)CCCCCC4)cc13)CC2`, the composite z-score in assay [1] came to 1.5; in assay [2] it was 1.23; in assay [3] it was 1.02; in [4], 0.86; in assay [5], 1.28; in assay [6], 1.71. For the same molecule, the composite z-score with Lefty1 turned out to be 0.59; in assay [8], 1.31; in assay [10] it was 0.723; in assay [15], 2.42; in [16], 0.472; with Torsin-1A (Homo sapiens) [17] it was 0.601. The composite z-score came out at 1.36 in the assay with Torsin-1A (Homo sapiens) [18] and 1.39 in assay [19]. The z-score in assay [7] is -1.23; in [9], -0.409 (inactive); in assay [11], -0.715 (inactive); in assay [12] it was -0.785 (inactive); in assay [13] it was 0.425 (inactive); in [14], 0.603 (inactive).
As to `O=C(CS)NCCCCCCNC(=O)[C@@H]1C[C@@H]2C(=O)N[C@@H](Cc3ccccc3)C(=O)N2[C@@H]1c1ccc(O)cc1`, the composite z-score in assay [1] was 2.75; in [2], 1.24; in assay [3] it was 0.874; in [4], 0.255; in assay [5], 1.38; in assay [6], 1.73. Besides, the composite z-score in the assay with Lefty1 worked out at 1.48; in assay [8] it was 0.072; in assay [10], 0.588; in assay [15], 0.226; in [16], 0.0503; with Torsin-1A (Homo sapiens) [17] it was 1.12. Moreover, the composite z-score with Torsin-1A (Homo sapiens) [18] came out at 1.14; in [19] it was 1.86. Besides, the z-score in [7] was -1.39; in [9] it was -0.663 (inactive); in assay [11], -0.345 (inactive); in assay [12], -0.75 (inactive); in [13], -0.537 (inactive); in assay [14], -0.835 (inactive).
As for `C=C(CCCC)/C(=C/C[C@@H](OC(=O)c1ccncc1)c1ccc(CO)o1)c1cnc2ccccc2c1`, the composite z-score in assay [1] stood at 1.24; in assay [2], 0.723; in assay [3] it was 1.64; in assay [4], 0.878; in assay [5], 1.46; in [6], 1.69. Moreover, the composite z-score in the assay on Lefty1 was 1.65; in [8] it was 1.22; in [10], 0.209; in assay [15] it was 1.39; in assay [16], 0.461; with Torsin-1A (Homo sapiens) [17], 1.42. Moreover, the composite z-score is 1.07 with Torsin-1A (Homo sapiens) [18] and 2.18 in assay [19]. Also, the z-score in assay [7] was 0.146; in assay [9], -3.5 (inactive); in [11] it was -1.47 (inactive); in [12] it was -1.26 (inactive); in [13] it was 2.38 (inactive); in [14], 0.176 (inactive).
As for `COCCOC(=O)N1C(=O)[C@@]2(c3cc(C#CCNC(N)=O)ccc31)[C@H](c1ccccc1OCCO)N1[C@H](c3ccccc3)[C@H](c3ccccc3)OC(=O)[C@H]1[C@@H]2C(=O)NC[C@H](O)c1ccccc1`, the composite z-score in assay [1] came out at 1.06; in [2], 1.2; in assay [3], 0.499; in assay [4], 0.943; in [5], 1.28; in assay [6], 0.472. Moreover, the composite z-score in the assay on Lefty1 is 0.688; in assay [8], 0.832; in assay [10], 0.439; in assay [15], 0.903; in assay [16] it was -0.0375; in the assay with Torsin-1A (Homo sapiens) [17], 0.834. The composite z-score with Torsin-1A (Homo sapiens) [18] turned out to be 0.525; in assay [19] it was 1.87. Besides, the z-score in assay [7] is -1.31; in [9], 0.311 (inactive); in assay [11], -0.429 (inactive); in assay [12] it was -0.209 (inactive); in assay [13], -1 (inactive); in [14], 0.172 (inactive).
With `CCCCCCc1nc(-c2cc(C)c(OC)c(C)c2)cc2c1[Si](C(C)C)(C(C)C)O[C@H]2c1ccccc1`, the composite z-score was -0.36 in assay [1]; -0.341 in [2]; -0.272 in assay [3]; -0.399 in assay [4]; 0.0128 in [5]; -0.683 in assay [6]. For the same molecule, the composite z-score in the assay with Lefty1 is -0.0906; in assay [8], -0.372; in assay [10] it was -0.452; in assay [15], 0.0741; in assay [16], -0.121; with Torsin-1A (Homo sapiens) [17], -1.48. The results for the composite z-score (in the assay with Torsin-1A (Homo sapiens) [18]; in assay [19]) were -1.07 and -0.162, respectively. Besides, the z-score in assay [7] is -0.705; in assay [9] it was 0.844 (inactive); in assay [11] it was -0.59 (inactive); in [12], 0.368 (inactive); in assay [13] it was -0.244 (inactive); in [14] it was -0.272 (inactive).
